# From PMC7862700, “An all-to-all approach to the identification of sequence-specific readers for epigenetic DNA modifications on cytosine”
# Columns and labels:
# Experiment in all cases: DAPPL (digital affinity profiling via proximity ligation, sequencing); 10 mM Tris-HCl pH 7.5, 50 mM NaCl, 1 mM DTT, 4% glycerol, room temperature, 30 min; GST-TFs on glutathione beads, 16-mer random dsDNA library, 0.1% formaldehyde crosslink after washing; high values mean tight binding
# FLI1 = biological target: T1, FLI1 (Homo sapiens, UniProt Q01543 1-452); details: protein: recombinant; tags: N-terminal GST; dsDNA, one strand shown
# T1 sequence: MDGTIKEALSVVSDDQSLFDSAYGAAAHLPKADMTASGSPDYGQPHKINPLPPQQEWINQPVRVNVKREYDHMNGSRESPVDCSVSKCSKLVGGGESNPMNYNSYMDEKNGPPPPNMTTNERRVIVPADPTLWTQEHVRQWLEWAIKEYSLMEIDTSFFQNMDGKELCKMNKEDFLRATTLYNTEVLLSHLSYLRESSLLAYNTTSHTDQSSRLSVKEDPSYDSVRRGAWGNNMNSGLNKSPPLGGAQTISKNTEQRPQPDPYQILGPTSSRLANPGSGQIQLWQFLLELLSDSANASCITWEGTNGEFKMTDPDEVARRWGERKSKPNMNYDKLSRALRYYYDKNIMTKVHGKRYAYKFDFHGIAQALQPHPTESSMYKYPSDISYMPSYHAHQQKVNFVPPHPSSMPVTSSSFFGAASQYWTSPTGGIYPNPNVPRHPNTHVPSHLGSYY
# Summary of the method: (§1)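 Human transcription factors carrying a GST fusion were produced in yeast, bound to glutathione beads, tagged with DNA barcodes and pooled together with a tag-only sample. Each pool was held with 200 nmole of a random double-stranded 16-mer DNA library in Tris/NaCl/DTT/glycerol buffer for 30 min at room temperature, then washed, crosslinked in 0.1% formaldehyde, proximity-ligated with BsaI/T4 ligase (1 h, 37 °C), PCR-amplified and sequenced on an Illumina NextSeq500. Binding signal is the read frequency of each hexamer for a given factor divided by its frequency in the tag-only sample.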
# ELK1 = biological target: T2, ELK1 (Homo sapiens, UniProt P19419 1-428); details: protein: recombinant; tags: N-terminal GST; dsDNA, one strand shown
# T2 sequence: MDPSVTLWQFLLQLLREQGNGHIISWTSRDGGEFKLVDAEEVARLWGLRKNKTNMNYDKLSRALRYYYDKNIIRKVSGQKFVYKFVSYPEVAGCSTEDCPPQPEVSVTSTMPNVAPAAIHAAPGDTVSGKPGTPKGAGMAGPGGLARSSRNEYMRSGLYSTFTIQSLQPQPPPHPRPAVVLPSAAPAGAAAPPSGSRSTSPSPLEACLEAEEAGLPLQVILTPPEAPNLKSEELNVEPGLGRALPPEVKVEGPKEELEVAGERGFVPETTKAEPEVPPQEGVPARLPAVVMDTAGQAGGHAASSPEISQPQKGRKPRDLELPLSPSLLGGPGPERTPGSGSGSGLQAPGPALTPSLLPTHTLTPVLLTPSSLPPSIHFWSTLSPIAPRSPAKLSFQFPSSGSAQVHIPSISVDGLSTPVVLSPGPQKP
# Summary of the method: as §1
# GABPA = biological target: T3, GABPA (Homo sapiens, UniProt Q06546 1-454); details: protein: recombinant; tags: N-terminal GST; dsDNA, one strand shown
# T3 sequence: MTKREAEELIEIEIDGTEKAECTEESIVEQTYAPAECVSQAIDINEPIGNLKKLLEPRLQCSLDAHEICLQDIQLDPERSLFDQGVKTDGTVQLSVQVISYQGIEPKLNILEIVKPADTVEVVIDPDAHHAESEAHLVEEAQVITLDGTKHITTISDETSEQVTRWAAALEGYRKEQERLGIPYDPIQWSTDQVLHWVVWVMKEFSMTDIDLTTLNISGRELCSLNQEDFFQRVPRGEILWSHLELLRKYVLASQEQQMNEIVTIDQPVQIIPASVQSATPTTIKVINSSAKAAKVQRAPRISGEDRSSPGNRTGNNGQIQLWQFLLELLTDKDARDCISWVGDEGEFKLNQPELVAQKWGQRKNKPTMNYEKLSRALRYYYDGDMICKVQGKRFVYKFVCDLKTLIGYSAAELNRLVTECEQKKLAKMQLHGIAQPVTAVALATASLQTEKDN
# Summary of the method: as §1
# ERG = biological target: T4, ERG (Homo sapiens, UniProt P11308 1-479); details: protein: recombinant; tags: N-terminal GST; dsDNA, one strand shown
# T4 sequence: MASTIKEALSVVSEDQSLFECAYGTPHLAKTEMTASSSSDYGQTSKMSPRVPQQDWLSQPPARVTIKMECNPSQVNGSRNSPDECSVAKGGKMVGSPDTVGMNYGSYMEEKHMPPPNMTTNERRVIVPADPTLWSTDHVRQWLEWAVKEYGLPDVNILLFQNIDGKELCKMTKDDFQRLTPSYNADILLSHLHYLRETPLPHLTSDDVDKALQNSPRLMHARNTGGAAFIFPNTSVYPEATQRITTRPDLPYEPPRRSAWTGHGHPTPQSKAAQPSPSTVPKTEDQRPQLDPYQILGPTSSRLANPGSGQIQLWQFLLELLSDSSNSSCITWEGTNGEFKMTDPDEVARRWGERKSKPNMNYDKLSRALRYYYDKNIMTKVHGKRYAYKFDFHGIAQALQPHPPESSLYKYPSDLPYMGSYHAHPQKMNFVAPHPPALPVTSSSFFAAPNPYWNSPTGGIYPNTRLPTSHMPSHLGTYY
# Summary of the method: as §1
# ELF1 = ELF1 (Homo sapiens, UniProt P32519 1-619); details: protein: recombinant; tags: N-terminal GST; dsDNA, one strand shown
# Chain of ELF1 (P32519 whole entry): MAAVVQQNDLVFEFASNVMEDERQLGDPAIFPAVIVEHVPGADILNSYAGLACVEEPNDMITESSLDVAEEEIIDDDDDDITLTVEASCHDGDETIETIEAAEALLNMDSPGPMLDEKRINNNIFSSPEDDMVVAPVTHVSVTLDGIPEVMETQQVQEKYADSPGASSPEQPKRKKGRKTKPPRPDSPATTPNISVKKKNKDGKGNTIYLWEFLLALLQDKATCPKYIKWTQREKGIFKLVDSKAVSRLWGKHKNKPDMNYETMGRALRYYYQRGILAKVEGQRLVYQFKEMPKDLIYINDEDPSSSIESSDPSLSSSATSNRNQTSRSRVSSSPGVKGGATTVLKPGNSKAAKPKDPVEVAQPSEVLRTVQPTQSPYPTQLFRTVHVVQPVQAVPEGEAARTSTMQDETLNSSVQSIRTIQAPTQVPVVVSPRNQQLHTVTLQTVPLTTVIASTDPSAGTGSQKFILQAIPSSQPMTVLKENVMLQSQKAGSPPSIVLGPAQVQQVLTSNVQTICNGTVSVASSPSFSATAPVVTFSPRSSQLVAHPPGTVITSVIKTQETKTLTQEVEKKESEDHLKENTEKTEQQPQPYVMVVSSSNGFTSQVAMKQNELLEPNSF
# Summary of the method: as §1
# EHF = biological target: T5, EHF (Homo sapiens, UniProt Q9NZC4 1-300); details: protein: recombinant; tags: N-terminal GST; dsDNA, one strand shown
# T5 sequence: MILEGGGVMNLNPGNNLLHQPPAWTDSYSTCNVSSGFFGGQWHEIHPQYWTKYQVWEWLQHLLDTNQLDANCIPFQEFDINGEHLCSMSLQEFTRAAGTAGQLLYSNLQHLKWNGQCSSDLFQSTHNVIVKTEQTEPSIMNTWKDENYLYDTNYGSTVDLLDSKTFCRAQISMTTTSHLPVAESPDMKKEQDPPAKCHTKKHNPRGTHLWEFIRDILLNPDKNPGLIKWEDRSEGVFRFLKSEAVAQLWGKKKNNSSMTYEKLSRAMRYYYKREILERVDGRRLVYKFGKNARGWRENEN
# Summary of the method: as §1
# SPI1 = SPI1 (Homo sapiens, UniProt P17947 1-270); details: protein: recombinant; tags: N-terminal GST; dsDNA, one strand shown
# Summary of the method: as §1
# SPIB = SPIB (Homo sapiens, UniProt Q01892 1-262); details: protein: recombinant; tags: N-terminal GST; dsDNA, one strand shown
# Chain of SPIB (Q01892 whole entry): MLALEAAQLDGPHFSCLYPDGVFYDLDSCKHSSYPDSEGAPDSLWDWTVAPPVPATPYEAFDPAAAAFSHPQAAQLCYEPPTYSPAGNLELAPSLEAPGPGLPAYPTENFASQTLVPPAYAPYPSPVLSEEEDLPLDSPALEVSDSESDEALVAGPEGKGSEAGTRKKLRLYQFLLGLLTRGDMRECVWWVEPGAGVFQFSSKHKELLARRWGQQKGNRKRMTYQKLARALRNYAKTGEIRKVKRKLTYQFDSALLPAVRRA
# Summary of the method: as §1
# ELK3 = biological target: T6, ELK3 (Homo sapiens, UniProt P41970 1-407); details: protein: recombinant; tags: N-terminal GST; dsDNA, one strand shown
# T6 sequence: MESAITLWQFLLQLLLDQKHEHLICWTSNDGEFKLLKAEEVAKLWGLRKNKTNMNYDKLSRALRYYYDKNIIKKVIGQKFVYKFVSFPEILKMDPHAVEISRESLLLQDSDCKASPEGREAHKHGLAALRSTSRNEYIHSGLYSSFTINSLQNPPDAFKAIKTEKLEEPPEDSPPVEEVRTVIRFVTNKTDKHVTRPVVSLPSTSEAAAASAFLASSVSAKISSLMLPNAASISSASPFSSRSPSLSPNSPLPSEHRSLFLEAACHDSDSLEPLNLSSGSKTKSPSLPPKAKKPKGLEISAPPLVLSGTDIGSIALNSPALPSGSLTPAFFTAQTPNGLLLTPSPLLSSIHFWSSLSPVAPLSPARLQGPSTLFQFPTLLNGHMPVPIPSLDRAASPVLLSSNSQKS
# Summary of the method: as §1
# FEV = biological target: T7, FEV (Homo sapiens, UniProt Q99581 1-238); details: protein: recombinant; tags: N-terminal GST; dsDNA, one strand shown
# T7 sequence: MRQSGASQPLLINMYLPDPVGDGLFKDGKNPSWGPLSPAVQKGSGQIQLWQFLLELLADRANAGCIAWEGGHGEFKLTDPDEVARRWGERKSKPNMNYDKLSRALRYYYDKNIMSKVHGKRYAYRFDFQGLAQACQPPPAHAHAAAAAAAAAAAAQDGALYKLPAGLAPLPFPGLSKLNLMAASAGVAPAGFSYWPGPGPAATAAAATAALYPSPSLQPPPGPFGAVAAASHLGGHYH
# Summary of the method: as §1
# ETV5 = ETV5 (Homo sapiens, UniProt P41161 1-510); details: protein: recombinant; tags: N-terminal GST; dsDNA, one strand shown
# Chain of ETV5 (P41161 whole entry): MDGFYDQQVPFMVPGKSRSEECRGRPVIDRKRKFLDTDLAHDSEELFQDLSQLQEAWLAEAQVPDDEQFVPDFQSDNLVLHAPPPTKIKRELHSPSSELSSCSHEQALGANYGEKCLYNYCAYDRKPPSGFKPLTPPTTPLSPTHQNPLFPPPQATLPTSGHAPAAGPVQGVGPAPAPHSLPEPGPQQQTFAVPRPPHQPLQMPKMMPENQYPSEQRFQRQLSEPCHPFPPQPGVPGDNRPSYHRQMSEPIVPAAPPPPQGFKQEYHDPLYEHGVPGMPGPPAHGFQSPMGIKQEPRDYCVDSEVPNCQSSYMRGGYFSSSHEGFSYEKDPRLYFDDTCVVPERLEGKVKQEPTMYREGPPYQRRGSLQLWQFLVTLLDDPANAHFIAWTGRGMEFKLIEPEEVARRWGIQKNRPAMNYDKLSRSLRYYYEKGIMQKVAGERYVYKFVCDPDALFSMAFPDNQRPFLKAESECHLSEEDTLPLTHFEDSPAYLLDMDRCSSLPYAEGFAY
# Summary of the method: as §1
# HSF1 = HSF1 (Homo sapiens, UniProt Q00613 1-529); details: protein: recombinant; tags: N-terminal GST; chain copies: 3; dsDNA, one strand shown
# Chain of HSF1 (Q00613 whole entry): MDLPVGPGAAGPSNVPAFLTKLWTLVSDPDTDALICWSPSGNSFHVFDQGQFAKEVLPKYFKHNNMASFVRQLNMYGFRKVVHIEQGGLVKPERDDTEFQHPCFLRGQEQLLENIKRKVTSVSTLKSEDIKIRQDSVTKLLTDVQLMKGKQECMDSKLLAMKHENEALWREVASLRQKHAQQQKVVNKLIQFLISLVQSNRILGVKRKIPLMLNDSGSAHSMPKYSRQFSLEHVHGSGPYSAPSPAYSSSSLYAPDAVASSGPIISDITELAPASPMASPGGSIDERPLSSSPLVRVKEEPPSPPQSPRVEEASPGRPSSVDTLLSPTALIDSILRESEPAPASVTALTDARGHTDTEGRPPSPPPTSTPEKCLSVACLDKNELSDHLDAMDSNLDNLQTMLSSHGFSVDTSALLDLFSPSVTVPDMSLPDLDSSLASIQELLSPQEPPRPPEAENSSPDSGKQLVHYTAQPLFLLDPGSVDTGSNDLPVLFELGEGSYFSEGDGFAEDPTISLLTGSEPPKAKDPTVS
# Summary of the method: as §1
# SPIC = biological target: T8, SPIC (Homo sapiens, UniProt Q8N5J4 1-248); details: protein: recombinant; tags: N-terminal GST; dsDNA, one strand shown
# T8 sequence: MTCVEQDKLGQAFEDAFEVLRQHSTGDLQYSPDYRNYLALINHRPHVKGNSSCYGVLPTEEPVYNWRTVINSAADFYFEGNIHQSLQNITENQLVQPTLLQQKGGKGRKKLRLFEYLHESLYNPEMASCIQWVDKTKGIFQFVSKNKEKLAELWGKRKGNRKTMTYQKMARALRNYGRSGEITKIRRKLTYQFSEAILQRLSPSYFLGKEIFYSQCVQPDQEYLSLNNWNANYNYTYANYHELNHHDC
# Summary of the method: as §1
# ELF4 = ELF4 (Homo sapiens, UniProt Q99607 1-663); details: protein: recombinant; tags: N-terminal GST; dsDNA, one strand shown
# Chain of ELF4 (Q99607 whole entry): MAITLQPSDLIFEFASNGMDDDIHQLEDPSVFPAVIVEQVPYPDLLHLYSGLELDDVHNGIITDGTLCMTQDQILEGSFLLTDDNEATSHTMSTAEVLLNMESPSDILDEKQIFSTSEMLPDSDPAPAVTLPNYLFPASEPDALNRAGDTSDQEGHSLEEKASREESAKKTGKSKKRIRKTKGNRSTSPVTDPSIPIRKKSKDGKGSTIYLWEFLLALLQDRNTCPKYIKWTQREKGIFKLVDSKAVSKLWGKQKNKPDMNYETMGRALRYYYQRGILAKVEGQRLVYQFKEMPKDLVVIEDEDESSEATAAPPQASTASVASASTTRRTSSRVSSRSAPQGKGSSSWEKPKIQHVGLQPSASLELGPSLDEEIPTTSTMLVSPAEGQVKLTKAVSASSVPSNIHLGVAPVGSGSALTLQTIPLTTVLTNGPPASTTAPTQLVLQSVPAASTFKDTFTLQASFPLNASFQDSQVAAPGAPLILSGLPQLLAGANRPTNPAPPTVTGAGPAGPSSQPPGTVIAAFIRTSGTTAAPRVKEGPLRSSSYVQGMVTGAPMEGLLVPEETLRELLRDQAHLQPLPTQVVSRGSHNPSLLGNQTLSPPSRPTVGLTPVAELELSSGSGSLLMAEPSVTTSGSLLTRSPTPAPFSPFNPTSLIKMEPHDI
# Summary of the method: as §1
# ELK4 = biological target: T9, ELK4 (Homo sapiens, UniProt P28324-2 1-405); details: protein: recombinant; tags: N-terminal GST; dsDNA, one strand shown
# T9 sequence: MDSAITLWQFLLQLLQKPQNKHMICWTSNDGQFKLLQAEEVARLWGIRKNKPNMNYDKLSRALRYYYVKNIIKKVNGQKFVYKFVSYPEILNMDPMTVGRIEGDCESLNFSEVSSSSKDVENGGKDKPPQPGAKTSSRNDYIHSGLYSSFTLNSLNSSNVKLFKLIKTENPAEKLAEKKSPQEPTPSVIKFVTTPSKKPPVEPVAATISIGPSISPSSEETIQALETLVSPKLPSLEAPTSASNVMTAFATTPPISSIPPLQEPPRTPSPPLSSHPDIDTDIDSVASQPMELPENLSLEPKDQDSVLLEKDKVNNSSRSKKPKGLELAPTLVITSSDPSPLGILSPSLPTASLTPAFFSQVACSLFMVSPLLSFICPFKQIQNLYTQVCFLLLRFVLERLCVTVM
# Summary of the method: as §1
# ETV2 = biological target: T10, ETV2 (Homo sapiens, UniProt O00321 1-342); details: protein: recombinant; tags: N-terminal GST; dsDNA, one strand shown
# T10 sequence: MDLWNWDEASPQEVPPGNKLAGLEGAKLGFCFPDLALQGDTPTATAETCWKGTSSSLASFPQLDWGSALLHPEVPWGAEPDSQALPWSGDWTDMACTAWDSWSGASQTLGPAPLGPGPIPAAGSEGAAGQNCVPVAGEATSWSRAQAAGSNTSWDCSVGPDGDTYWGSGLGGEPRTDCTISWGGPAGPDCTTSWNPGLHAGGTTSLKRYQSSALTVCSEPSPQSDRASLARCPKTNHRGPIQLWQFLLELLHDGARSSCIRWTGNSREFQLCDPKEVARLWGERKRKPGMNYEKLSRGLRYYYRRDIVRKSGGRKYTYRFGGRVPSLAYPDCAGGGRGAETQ
# Summary of the method: as §1
# ELF3 = biological target: T11, ELF3 (Homo sapiens, UniProt P78545 1-371); details: protein: recombinant; tags: N-terminal GST; dsDNA, one strand shown
# T11 sequence: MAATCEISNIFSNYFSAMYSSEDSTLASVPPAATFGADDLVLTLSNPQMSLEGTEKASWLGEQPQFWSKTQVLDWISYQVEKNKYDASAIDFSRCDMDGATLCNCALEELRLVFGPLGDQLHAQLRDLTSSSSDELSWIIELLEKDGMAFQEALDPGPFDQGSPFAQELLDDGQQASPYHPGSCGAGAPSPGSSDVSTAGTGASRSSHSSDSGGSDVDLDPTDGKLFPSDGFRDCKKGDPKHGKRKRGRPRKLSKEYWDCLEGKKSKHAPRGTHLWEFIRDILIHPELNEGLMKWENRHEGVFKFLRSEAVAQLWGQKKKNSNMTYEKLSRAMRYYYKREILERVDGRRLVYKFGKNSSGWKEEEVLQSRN
# Summary of the method: as §1
# CRX = CRX (Homo sapiens, UniProt O43186 1-299); details: protein: recombinant; tags: N-terminal GST; dsDNA, one strand shown
# Chain of CRX (O43186 whole entry): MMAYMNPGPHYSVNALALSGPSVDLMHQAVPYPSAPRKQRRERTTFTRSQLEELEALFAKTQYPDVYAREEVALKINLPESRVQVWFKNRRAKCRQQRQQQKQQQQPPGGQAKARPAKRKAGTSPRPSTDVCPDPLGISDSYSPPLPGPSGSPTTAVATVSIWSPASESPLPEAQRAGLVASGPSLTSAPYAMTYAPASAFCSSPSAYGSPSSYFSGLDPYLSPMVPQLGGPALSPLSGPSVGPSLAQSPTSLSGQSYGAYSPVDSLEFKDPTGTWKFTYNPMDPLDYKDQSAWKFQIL
# Summary of the method: as §1
# ETV1 = ETV1 (Homo sapiens, UniProt P50549 1-477); details: protein: recombinant; tags: N-terminal GST; dsDNA, one strand shown
# Chain of ETV1 (P50549 whole entry): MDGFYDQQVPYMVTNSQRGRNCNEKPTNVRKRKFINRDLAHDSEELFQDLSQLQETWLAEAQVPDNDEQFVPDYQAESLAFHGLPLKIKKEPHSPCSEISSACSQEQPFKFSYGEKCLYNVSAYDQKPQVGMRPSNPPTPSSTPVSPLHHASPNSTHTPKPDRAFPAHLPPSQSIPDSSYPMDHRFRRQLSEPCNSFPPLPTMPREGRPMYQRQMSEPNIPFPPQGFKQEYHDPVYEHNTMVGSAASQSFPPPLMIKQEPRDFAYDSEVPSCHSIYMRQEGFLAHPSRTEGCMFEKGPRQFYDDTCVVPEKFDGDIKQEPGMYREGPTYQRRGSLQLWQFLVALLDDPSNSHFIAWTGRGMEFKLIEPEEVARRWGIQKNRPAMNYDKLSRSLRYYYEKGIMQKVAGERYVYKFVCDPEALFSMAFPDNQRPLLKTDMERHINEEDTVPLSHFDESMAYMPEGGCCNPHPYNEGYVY
# Summary of the method: as §1
sequence,measurement,setting,value
CTTATA,binding signal,FLI1,"1.3 fold enrichment (6-mer frequency, TF over GST control)"
same,binding signal,ELK1,"1.33 fold enrichment (6-mer frequency, TF over GST control)"
same,binding signal,GABPA,"1.41 fold enrichment (6-mer frequency, TF over GST control)"
same,binding signal,ERG,"1.28 fold enrichment (6-mer frequency, TF over GST control)"
same,binding signal,ELF1,"1.33 fold enrichment (6-mer frequency, TF over GST control)"
same,binding signal,EHF,"1.4 fold enrichment (6-mer frequency, TF over GST control)"
same,binding signal,SPI1,"1.43 fold enrichment (6-mer frequency, TF over GST control)"
same,binding signal,SPIB,"1.39 fold enrichment (6-mer frequency, TF over GST control)"
same,binding signal,ELK3,"1.29 fold enrichment (6-mer frequency, TF over GST control)"
same,binding signal,FEV,"1.31 fold enrichment (6-mer frequency, TF over GST control)"
same,binding signal,ETV5,"1.29 fold enrichment (6-mer frequency, TF over GST control)"
same,binding signal,HSF1,"1.65 fold enrichment (6-mer frequency, TF over GST control)"
same,binding signal,SPIC,"1.34 fold enrichment (6-mer frequency, TF over GST control)"
same,binding signal,ELF4,"1.32 fold enrichment (6-mer frequency, TF over GST control)"
same,binding signal,ELK4,"1.38 fold enrichment (6-mer frequency, TF over GST control)"
same,binding signal,ETV2,"1.15 fold enrichment (6-mer frequency, TF over GST control)"
same,binding signal,ELF3,"1.37 fold enrichment (6-mer frequency, TF over GST control)"
same,binding signal,CRX,"2.27 fold enrichment (6-mer frequency, TF over GST control)"
same,binding signal,ETV1,"1.49 fold enrichment (6-mer frequency, TF over GST control)"
